Assay [1] addresses Luciferin 4-monooxygenase (Photinus pyralis) (UniProt P08659). Description: qHTS assay to identify small molecule inhibitors of firefly luciferase (AID 1224835). Also: nearly all actives have a fitted effect of over 25% in size. In short, it runs like this: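 Quantitative HTS format; KM concentrations of both substrates. Purified P. pyralis FLuc activity quantified from luminescence images.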
Assay [2] is described as follows: qHTS assay to identify small molecule agonists of the constitutive androstane receptor (CAR) signaling pathway - cell viability counter screen (AID 1224836). Also: nearly all actives have a fitted effect of over 45% in size. In a few lines:
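Fluorescence from CellTiter-Fluor indicates live cells after 23 h exposure. The human hepatoma line expresses hCAR and a CYP2B6-2.2kb reporter. Incubation medium contains 0.75 uM PK11195 (final).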

The nature of assay [3]: qHTS assay to identify small molecule antagonists of the estrogen related receptor signaling pathway with the pleiotropic PPARgamma coactivator (PGC) from Tox21 10K library - cell viability counter screen (AID 1224840; active = well fitted cell-killing curve with a large enough effect in the repeat runs, not every such curve was filed as active; also: nearly all actives have a fitted effect of over 40% in size). In short, it runs like this: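 Compounds in DMSO, alongside positive and negative controls, were pinned onto PGC/ERR cells (2,000 per well). Exposure lasted 17.5 hours at 37 C, followed by a 30-minute CellTiter-Fluor incubation and fluorescence reading.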

Assay [4] in a line: qHTS assay to identify small molecule agonists of the estrogen related receptor signaling pathway with the pleiotropic PPARgamma coactivator (PGC) from Tox21 10K library (AID 1224842). Also: nearly all actives have a fitted effect of over 15% in size. In a few lines:
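PGC/ERR reporter cells (NTP line) were seeded 2,000 per well, rested 6 h at 37 C/5% CO2, then pin-dosed with compounds in DMSO for 18 h at 37 C; luciferase read by One-Glo luminescence after 30 min at room temperature.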

Assay [5] in a line: qHTS assay to identify small molecule agonists of the hypoxia (HIF-1) signaling pathway - cell viability counter screen (AID 1224844; calls by dose curve; also: nearly all actives have a fitted effect of over 50% in size). In short, it runs like this: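 Luminescent ATP content (CellTiter-Glo, 30 min, room temperature) served as the viability measure in HRE-bla ME-180 cells exposed to compounds for 17 hrs in low-serum medium (0.5% dialyzed FBS).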
A short description of assay [6]: qHTS assay to identify small molecule agonists of H2AX (AID 1224845; active = well fitted activation curve with a large enough effect in the signal ratio in the repeat runs, not every such curve was filed as active; the % refers to the signal ratio). In a few lines: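 Wild-type CHO-K1 cells plated overnight, then exposed 3 hr at 37C to compounds at 15 concentrations (0.76% DMSO). Lysed, then HTRF anti-pH2AX(S139)-cryptate/anti-H2AX-d2 detection after 24 hr at room temperature; emissions 665 and 620 nm.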
Assay [7] can be described thus: qHTS assay to identify small molecule agonists of the hypoxia (HIF-1) signaling pathway (AID 1224846; active = well fitted activation curve with a large enough effect in the signal ratio in the repeat runs, not every such curve was filed as active; the % refers to the signal ratio). In short, it runs like this: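 Measured by blue/green FRET after loading CCF4-AM: beta-lactamase expressed from a hypoxia response element in ME-180 cells. Test agents were delivered in DMSO and left 17 hrs; cells had been plated 5 hrs earlier in low-serum (0.5% dialyzed FBS) medium.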

A short description of assay [8]: qHTS assay to identify small molecule agonists of H2AX - cell viability counter screen (AID 1224847; calls by dose curve; also: top concentration of the series differs between compounds; nearly all actives have a fitted effect of over 30% in size). In short, it runs like this:
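Viability of CHO-K1 (wild type) cells after 3 hr compound exposure was measured by CellTiter-Glo luminescence.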

A short description of assay [9]: qHTS RealTime-Glo MT Cell Viability Assay in HEK293 cells - 32 hour (AID 1224868). Also: top concentration of the series differs between compounds; nearly all actives have a fitted effect of over 50% in size. In a few lines:
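Reads taken at 0, 8, 16, 24, 32 and 40 h from the same wells. HEK293 cells (600/well) carried RealTime-Glo reagents from seeding, with compound added after a 5 h settle at 37 C.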

Assay [10] in a line: A CellTox Green Cytotoxicity Assay to monitor cytotoxicity in HEK293 cells - 0 hour (AID 1224869). Also: nearly all actives have a fitted effect of over 50% in size. In short, it runs like this: (§1)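 Each value comes from one timepoint of a single continuous run in which HEK293 cells with CellTox Green were exposed to compound for up to 40 h at 37 C, dye fluorescence rising with cell death.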
Assay [11] in a line: qHTS RealTime-Glo MT Cell Viability Assay in HepG2 cells - 40 hour (AID 1224870). Also: nearly all actives have a fitted effect of over 50% in size. In short, it runs like this:
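HepG2 cells mixed with RealTime-Glo MT reagents (NanoLuc plus cell-permeant prosubstrate) were seeded at 600 cells/well, incubated 5 h at 37 C/5% CO2, then pinned with compounds in DMSO; nonlytic luminescence tracked viability during 40 h treatment.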

Assay [12] can be described thus: A CellTox Green Cytotoxicity Assay to monitor cytotoxicity in HEK293 cells - 40 hour (AID 1224871). Also: nearly all actives have a fitted effect of over 45% in size. In a few lines:
as §1

Assay [13] has as its target Nuclear receptor subfamily 1 group I member 3 (Homo sapiens) (UniProt Q14994). Description: qHTS assay to identify small molecule agonists of the constitutive androstane receptor (CAR) signaling pathway (AID 1224839). Also: nearly all actives have a fitted effect of over 15% in size. Also: potency is read from the fitted curve at half-maximal effect.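 As to activation: HepG2 cells stably carrying human CAR and a CYP2B6 luciferase reporter.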 In a few lines:
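Stable hCAR/CYP2B6-2.2kb HepG2 line in DMEM with 10% FBS; compounds (15 concentrations) and 0.75 uM PK11195 final, 24 h at 37 C/5% CO2, then ONE-Glo luminescence after 30 min.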

Assay [14] concerns the target Thyrotropin receptor (Homo sapiens) (UniProt P16473). Description: qHTS assay to identify small molecule agonists of the thyroid stimulating hormone receptor (TSHR) signaling pathway (AID 1224843; calls by dose curve; also: nearly all actives have a fitted effect of over 45% in size; also: potency is read from the fitted curve at half-maximal effect). In short, it runs like this:
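TSHR-expressing HEK293 cells (800 per well) were exposed to compounds for 30 min at room temperature. cAMP was then detected by HTRF competition with cAMP-d2 and anti-cAMP cryptate, read after 1 h at room temperature. Fifteen concentrations, triplicate.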

The nature of assay [15]: qHTS RealTime-Glo MT Cell Viability Assay in HepG2 cells - 24 hour (AID 1224867). Also: nearly all actives have a fitted effect of over 50% in size. In short, it runs like this:
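HepG2 suspension premixed with RealTime-Glo reagents is plated at 600 cells per well and left 5 h at 37 C/5% CO2. Compounds in DMSO then go in, and bioluminescence reflecting viable cell number is recorded over 40 h.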

For assay [16], the target named is Nuclear receptor subfamily 1 group I member 3 (Homo sapiens) (UniProt Q14994). The assay can be described thus: qHTS assay to identify small molecule antagonists of the constitutive androstane receptor (CAR) signaling pathway (AID 1224838).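 Also: HepG2 cells stably expressing hCAR with CYP2B6 luciferase reporter stimulated by CITCO; nearly all actives have a fitted effect of over 40% in size.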 In short, it runs like this:
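Quantitative HTS in double-stable HepG2-CYP2B6-hCAR cells. After 4 h plating, cells get compound (15 concentrations) and CITCO at 50 nM final, incubate 24 h at 37 C, then ONE-Glo luminescence is read.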

The nature of assay [17]: qHTS assay to identify small molecule antagonists of the constitutive androstane receptor (CAR) signaling pathway - cell viability counter screen (AID 1224837). Also: nearly all actives have a fitted effect of over 45% in size. In short, it runs like this:
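Fluorescence from CellTiter-Fluor served as the viability signal. Human hepatoma HepG2 cells stably bearing hCAR and CYP2B6-2.2kb received compound plus CITCO (50 nM final) for 23 hr.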

A short description of assay [18]: qHTS assay to identify small molecule antagonists of the estrogen related receptor (ERR) signaling pathway from Tox21 library (AID 1224848). Also: nearly all actives have a fitted effect of over 50% in size. In short, it runs like this:
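Cells: ERR line, 2,000/well; 6 h preincubation 37 C/5% CO2. Cpd in DMSO via pin tool; 18 h, 37 C. ONE-Glo, 30 min RT, luminescence.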

The nature of assay [19]: qHTS assay to identify small molecule agonists of the estrogen related receptor (ERR) signaling pathway from Tox21 library (AID 1224849; calls by dose curve; also: nearly all actives have a fitted effect of over 15% in size). Particulars: ERR reporter cell line, ONE-Glo luciferase, 18 h; at 92.4 µM (top of the series) unless noted. In short, it runs like this: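 We plated ERR reporter cells, waited 6 h, added compounds in DMSO by pin tool and incubated them 18 h at 37 C. ONE-Glo was then added and luminescence read after 30 min.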

Assay [20] in a line: qHTS assay to identify small molecule antagonists of the estrogen related receptor signaling pathway with the pleiotropic PPARgamma coactivator (PGC) from Tox21 10K library (AID 1224841; call rule not given here). In a few lines: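 Compound exposure ran 18 hours at 37 C in PGC/ERR cells (2,000/well) that had first rested 6 hours in a 37 C/5% CO2 incubator. Luciferase activity was then detected with One-Glo after a 30-minute room-temperature step.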

Structures are written as SMILES. Values without a mark were called inactive. Inconclusive results are not listed. Calls of active or inactive are those of the source. Unless noted, calls follow the shape of the dose curve; as a rule, active = well fitted curve in the direction sought with a large enough effect in the repeat runs; inconclusive = weak or mixed curves; inactive = no such curve, though single readings can be large; an effect the other way counts as inactive or inconclusive.

This note sets out measurements from PubChem BioAssay (Tox21).
% is scaled to controls: 0 for no effect and ±100 for the full control effect.

Chain of Luciferin 4-monooxygenase (Photinus pyralis) (P08659 whole entry, looked up): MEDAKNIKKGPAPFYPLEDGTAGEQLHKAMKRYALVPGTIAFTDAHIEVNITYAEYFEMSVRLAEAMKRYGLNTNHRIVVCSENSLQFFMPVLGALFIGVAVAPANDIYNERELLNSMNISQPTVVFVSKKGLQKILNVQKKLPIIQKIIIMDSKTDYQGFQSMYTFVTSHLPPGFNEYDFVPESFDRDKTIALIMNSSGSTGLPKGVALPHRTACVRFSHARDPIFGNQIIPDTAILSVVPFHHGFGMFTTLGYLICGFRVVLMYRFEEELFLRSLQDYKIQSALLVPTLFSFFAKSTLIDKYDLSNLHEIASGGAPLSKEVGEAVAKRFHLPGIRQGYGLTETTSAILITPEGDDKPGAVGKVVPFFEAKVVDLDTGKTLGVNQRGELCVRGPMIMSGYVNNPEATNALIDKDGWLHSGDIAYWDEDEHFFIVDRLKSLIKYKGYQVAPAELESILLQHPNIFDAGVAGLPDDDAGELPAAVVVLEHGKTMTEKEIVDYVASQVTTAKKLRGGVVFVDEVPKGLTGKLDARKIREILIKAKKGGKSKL
Chain of Nuclear receptor subfamily 1 group I member 3 (Homo sapiens) (Q14994 whole entry, looked up): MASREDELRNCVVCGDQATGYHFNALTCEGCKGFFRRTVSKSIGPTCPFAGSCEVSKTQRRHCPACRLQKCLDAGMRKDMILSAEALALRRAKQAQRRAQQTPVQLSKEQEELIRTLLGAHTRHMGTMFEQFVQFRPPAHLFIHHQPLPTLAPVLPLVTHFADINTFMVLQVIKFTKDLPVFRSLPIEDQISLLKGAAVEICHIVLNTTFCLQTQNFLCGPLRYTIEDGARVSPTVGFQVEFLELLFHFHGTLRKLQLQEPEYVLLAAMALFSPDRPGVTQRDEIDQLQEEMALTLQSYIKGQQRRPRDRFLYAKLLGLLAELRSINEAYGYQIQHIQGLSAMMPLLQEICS
Chain of Thyrotropin receptor (Homo sapiens) (P16473 whole entry, looked up): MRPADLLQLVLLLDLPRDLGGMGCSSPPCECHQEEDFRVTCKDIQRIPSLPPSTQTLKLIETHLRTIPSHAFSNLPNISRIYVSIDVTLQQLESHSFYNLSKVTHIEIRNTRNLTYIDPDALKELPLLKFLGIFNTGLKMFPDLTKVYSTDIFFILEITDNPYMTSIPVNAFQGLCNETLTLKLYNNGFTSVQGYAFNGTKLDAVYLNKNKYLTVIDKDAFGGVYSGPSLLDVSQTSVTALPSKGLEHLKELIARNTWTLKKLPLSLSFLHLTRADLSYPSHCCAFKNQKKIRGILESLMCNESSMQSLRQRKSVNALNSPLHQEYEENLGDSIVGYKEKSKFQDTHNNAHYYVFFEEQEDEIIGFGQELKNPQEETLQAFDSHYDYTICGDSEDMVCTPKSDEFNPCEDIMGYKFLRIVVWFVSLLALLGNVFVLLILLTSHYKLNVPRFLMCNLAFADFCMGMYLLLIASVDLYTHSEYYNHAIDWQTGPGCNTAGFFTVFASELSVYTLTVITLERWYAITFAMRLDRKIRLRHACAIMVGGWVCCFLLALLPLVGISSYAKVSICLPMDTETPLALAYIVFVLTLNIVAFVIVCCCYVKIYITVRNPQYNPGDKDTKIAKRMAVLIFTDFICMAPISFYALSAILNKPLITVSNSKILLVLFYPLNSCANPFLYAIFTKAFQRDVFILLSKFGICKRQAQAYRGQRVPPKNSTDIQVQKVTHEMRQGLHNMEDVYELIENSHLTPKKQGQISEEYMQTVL

As for `CC(CC=O)CCCC(C)(C)O` (stereo not drawn), the Potency result in assay [1], in assay [2], in assay [8], in assay [9] and in [12] was “inactive” in each case. The result in assay [3], in [4], in [5], in assay [6], in assay [7] and in assay [10] was inactive. For the same molecule, the result in assay [11] was inactive.
For the molecule `CC(C)N(c1ccccc1)C(C)C`, the Potency entry in assay [1], in [2], in assay [13], in assay [14], in assay [8] and in assay [9] was “inactive” in each case. In addition, the Potency result in [12] is “inactive”. Moreover, the result in assay [3], in assay [5], in assay [6], in assay [7], in assay [15] and in assay [10] was inactive.
For `CC1(CO)CN(c2ccccc2)NC1=O` (stereo not drawn), the Potency entry in assay [1], in assay [2], in assay [8], in assay [9] and in assay [12] was “inactive” in each case. Besides, the molecule was called inactive in assay [16], in [3], in assay [5], in assay [7], in assay [10] and in assay [11].
As for `COc1ccc(S(=O)(=O)N2c3ccc(Cl)cc3[C@@](O)(c3ccccc3Cl)[C@H]2C(=O)N2CCC[C@@H]2C(N)=O)cc1OC`, the Potency result in assay [1], in assay [2], in assay [8] and in [12] was “inactive” each time. The outcome in assay [3], in assay [5], in assay [6], in assay [7] and in assay [15] was inactive.
With `Oc1cn2c(n1)Nc1ccc(Cl)c(Cl)c1C2`, the activity change, negative = inhibition in assay [1] is 0.455% [at 23.6 µM]. Besides, the viability change, negative = cytotoxic was -4.95% [at 19 µM] in [2] and 5.01% [at 19 µM] in assay [3]. Moreover, the activity, negative = inhibition in assay [16] was 39.2% [at 19 µM]. Moreover, in assay [14], the Potency is 730 nM (active). The activity change, negative = cytotoxicity was -1.47% [at 15.8 µM] in assay [5] and 0.633% [at 31.6 µM] in assay [8]. Further, in assay [6], the activation (H2AX phosphorylation) is -0.0397% [at 31.6 µM]. The activation in [7] was -0.566% [at 15.8 µM]. Besides, the activity change, negative = cytotoxic in assay [9] was 9.1% [at 15.8 µM]; in assay [11], -4.5% [at 15.8 µM]. The cytotoxicity in assay [10] is 0.503% [at 15.8 µM]. Moreover, the cytotoxicity increase in assay [12] was 2.17% [at 15.8 µM].
In the case of `Oc1ccccc1-c1nnco1`, the Potency result in assay [1], in assay [17], in assay [9] and in [12] was “inactive” in each case. In addition, the result in assay [3], in assay [5], in [6], in assay [7], in [10] and in assay [11] was inactive.
For `CC(C)(C)c1cc(CCC(=O)NN)cc(C(C)(C)C)c1O`, the Potency result in assay [1], in assay [2], in [18], in [9] and in assay [12] was “inactive” each time. Besides, the result in [16], in [3], in assay [4], in assay [5], in assay [6] and in [7] was inactive. For the same molecule, the call in [15], in assay [10] and in assay [11] was inactive. Besides, the Potency in assay [13] is 30.6 µM (active). Also, in assay [19], the activity change, positive = activation was -9%.
For `CC(=O)Nc1ccc(S(=O)(=O)Cl)cc1`, the Potency entry in assay [1], in [2], in assay [13], in [18], in [9] and in assay [12] was “inactive” in each case. Also, the result in assay [16], in assay [3], in assay [4], in assay [5], in assay [6] and in assay [7] was inactive. The call in assay [11] was inactive. Besides, the activity change, positive = activation in assay [19] is -0.863%.
Regarding `C=C(C)C(=O)OCC(C)(C)COC(=O)C(=C)C`, the Potency entry in assay [1], in assay [2], in [20], in assay [8], in [9] and in assay [12] was “inactive” each time. The outcome in assay [16], in assay [3], in assay [4], in assay [5], in [6] and in assay [7] was inactive. Further, the molecule was classed as inactive in assay [15] and in [11]. In addition, the activity change, positive = activation in assay [19] is 0.866%.
